Reference: PubChem BioAssay (NCATS)
Inconclusive results are not listed. Activity calls are given as the source filed them. Calls follow the shape of the dose curve; as a rule, active = well fitted cell-killing curve with a large enough effect; inconclusive = small, poorly fitted or top-dose-only effect; inactive = flat fitted curve, though single readings scatter.

Test: Quantitative highthroughput screen to assess conditional lethalithy of NOMO1 cells grown in RPMI1640 with untreated serum (RPMI+s) (AID 1963876); also: nearly all actives have a fitted effect of over 35% in size
Conditions: NOMO1 AML cells in RPMI+serum, CellTiter-Glo viability, 48 h; series mostly up to 45.8 µM; viability: at the top concentration
Text: Assay Provider: Jason Cantor Ph.D.
Department of Biochemistry
University of Wisconsin-Madison, Madison, WI, USA
Chemical screening studies have identified drug sensitivities across hundreds of cancer cell lines but most putative therapeutics fail to translate. Discovery and development of drug candidates in models that more accurately reflect nutrient levels in human blood is a major challenge. Here we performed high-throughput screens in conventional versus Human Plasma-Like Medium (HPLM) to identify compounds that were "missed" when screening using the artificial culture condition. Sets of conditional anticancer compounds spanned phases of clinical development and included non-oncology drugs were assessed. […] We also traced conditional phenotypes for several chemotherapeutics to availability of HPLM-specific metabolites and confirmed others for compounds whose reported targets are encoded by nonessential genes. Our findings establish generalizable strategies for exploiting conditional lethality in HPLM to reveal therapeutic candidates and mechanisms of action in cancer cells.
Described herein are the results of each viability screens against three cell lines: NOMO1 (an acute myeloid leukemia cell line); P12-Ichikawa (a T-cell acute lymphoblastic leukemia); and SEM (a B-cell ALL). Each assay was screened using 3 different cell culture media: homemade human plasma-Like medium with 10% dialyzed fetal bovine serum (HPLM+ds); RPMI1640 with 10% untreated FBS and 5mM glucose (RPMI+s); and RPMI1640 with 10% dialyzed fetal bovine serum and 5 mM glucose (RPMI+ds).
PROTOCOL TABLE (as described by Inglese J, Shamu CE and Guy RK. 2007)
SEQUENCE No. (e.g., 1, 2, 3, etc.); […] (e.g., Cells, Incubation, Reagent, etc.); VALUE and DESCRIPTION.
1; Cells; 5 uL; white, solid bottom 1536-well Greiner assay plate.
2; Compounds; 23 nL; Kalypsis pin tool (Wako USA) equipped with a 1536-well pin head to transfer to the assay plates.
3; Incubation; 48 hours; 37C incubation.
4; Reagent; 3 uL; CellTiter Glo (Promega).
5; Incubation; 5 min, room temperature
6; Detection; Luminescence, Viewlux PerkinElmer.
NOTES (numbers refer to Sequence numbers above)
1. Briefly, 5 ul of cell reagent was dispensed using a Multidrop Combi Dispenser. The NOMO1 and SEM cells were plated at 500 cells/well and the P12-Ichikawa line at 1000 cells/well.
2. After seeding the cells, 23 nL of MIPE 4.1 library compounds (in DMSO) were added to each plate using a Kalypsys 1536 Pintool dispenser. Bortezomib at final concentration of […] and DMSO were added to each plate as positive and negative controls respectively. For each screen, MIPE 4.1 compounds were added over an eleven-point concentration range […] in 3-fold dilutions.
3. Each plate was covered with a stainless steel gasketed lid to prevent evaporation and incubated for 48 hour at 37C, 95% relative humidity, and 5% CO2.
4-5. Three microliter CellTilter-GloTM luminescent substrate mix (Promega) reagent was added to the assay plate and incubated at room temperature for 5 min.
6. The luminescence signal was measured using a ViewLux (PerkinElmer) multiplate reader with a 2 second exposure time per plate. Data for each compound were normalized as percent viability such that measurements for DMSO and the empty well controls in each plate were defined as 100% and 0%, respectively.
Potency is read from the fitted curve at half-maximal effect.

Structure (SMILES) | viability | Potency
CNc1nc(Nc2ccc(C(=O)N3CCOCC3)cc2OC)ncc1Cl | 90.2% (inactive) | –
CC1(C)SCCN(S(=O)(=O)c2ccc(OCC#CCO)cc2)[C@@H]1C(=O)NO | 97.6% (inactive) | –
CC=C(C(=CC)c1ccc(O)cc1)c1ccc(O)cc1 | 92.7% (inactive) | –
O=C1NC(=O)C(c2cnc3ccccn23)=C1c1cn2c3c(cc(F)cc13)CN(C(=O)N1CCCCC1)CC2 | 89.6% (inactive) | –
O=C(C=Cc1ccc(/C=C/C(=O)Nc2ccc(C3=NCCN3)cc2)cc1)Nc1ccc(C2=NCCN2)cc1 | 114% (inactive) | –
CCN[C@H]1C[C@H](C)S(=O)(=O)c2sc(S(N)(=O)=O)cc21 | 98.7% (inactive) | –
Cc1ncc(-c2ccnc(Nc3ccc(S(C)(=O)=O)cc3)n2)n1C(C)C | – | 7.43 µM (active)
CC#CCn1c(N2CCC[C@@H](N)C2)nc2c1c(=O)n(Cc1nc(C)c3ccccc3n1)c(=O)n2C | 97.2% (inactive) | –
CCC(c1ccc(O)cc1)C(CC)c1ccc(O)cc1 (stereo not given) | 96.1% (inactive) | –
CCN(CCO)CCCC(C)Nc1ccnc2cc(Cl)ccc12 (stereo not given) | – | 10.5 µM (active)
CCn1c(C(=O)N(C2CC2)C2CC2)cc2c3c(ncn3C)c(Nc3cc(C)n(C)n3)nc21 | 79.9% (inactive) | –
Cc1ccc(S(=O)(=O)OCC(=O)Nc2ccc(C(=O)O)c(O)c2)cc1 | 78.3% (inactive) | –
COc1cccc(-c2cc(=O)c3ccccc3o2)c1N | 88.3% (inactive) | –
O=C1CCc2ccc(OCCCCN3CCN(c4cccc(Cl)c4Cl)CC3)cc2N1 | 90.8% (inactive) | –
CS(=O)(=O)c1ccc(C2=C(c3ccccc3)C(=O)OC2)cc1 | 106% (inactive) | –
CC(C)c1ccc2c(c1)c(SC(C)(C)C)c(CC(C)(C)C(=O)O)n2Cc1ccc(Cl)cc1 | 103% (inactive) | –
CN[C@H]1CCc2cc(OC)c(OC)c(OC)c2-c2ccc(OC)c(=O)cc21 | – | 0.0093 µM (active)
C[C@@H]1COCCN1c1cc(C2(S(C)(=N)=O)CC2)nc(-c2ccnc3[nH]ccc23)n1 (stereo not given in full) | – | 4.67 µM (active)
C[C@H](NCc1ccc2c(c1)nc(NC(=O)c1ccc(-c3cn[nH]c3)s1)n2CCc1ccccc1)C(C)(C)C | – | 9.35 µM (active)
NC1(Cc2ccc(Cl)cc2)CCN(c2ncnc3[nH]ccc23)CC1 | – | 10.5 µM (active)

Structure (SMILES) | viability | Potency
CN1C(=O)C[C@H](C(=O)N[C@@H](Cc2cnc[nH]2)C(=O)N2CCC[C@@H]2C(N)=O)NC1=O | 105% (inactive) | –
C1COC(NC(C2CC2)C2CC2)=N1 | 98.9% (inactive) | –
Cc1cnc(-c2cc(N3CCN(C(=O)CCS(C)(=O)=O)CC3)ncc2Cl)c(C)c1 | 106% (inactive) | –
C=CCNC1=C2C[C@@H](C)C[C@H](OC)[C@@H](O)[C@@H](C)C=C(C)[C@H](OC(N)=O)[C@@H](OC)C=CC=C(C)C(=O)NC(=CC1=O)C2=O | – | 5.26 µM (active)
O=C1CSC(=O)N1C(CCc1ccncc1)COc1ccc(-c2cccc([N+](=O)[O-])c2)cc1 (stereo not given) | 93.7% (inactive) | –
C[C@]12CC[C@H](O)CC1=CC[C@@H]1[C@H]2CC[C@]2(C)C(c3cccnc3)=CC[C@H]12 | 103% [at 23.2 µM] (inactive) | –
COc1ccc2cc1Oc1ccc(cc1)C[C@H]1c3cc(c(OC)cc3CCN1C)Oc1c(OC)c(OC)cc3c1[C@H](C2)N(C)CC3 | 87% (inactive) | –
CNCc1ccc(-c2[nH]c3cc(F)cc4c3c2CCNC4=O)cc1 | 95.7% (inactive) | –
Nc1ncnc2nc(-c3ccc(N4CCOCC4)nc3)cc(-c3cccc(Br)c3)c12 | 99.1% (inactive) | –
NCCc1ccc(O)c(O)c1 | – | 14.8 µM (active)
CCOc1cc(C=C2C(=O)N(c3ccccc3)N=C2C)cc(Cl)c1OCC(=O)OC | 99.3% (inactive) | –
Nc1ccccc1NC(=O)c1ccc(CNC(=O)OCc2cccnc2)cc1 | – | 2.64 µM (active)
Clc1ccc(C2(c3ccc(-c4cn[nH]c4)cc3)CCNCC2)cc1 | – | 14.8 µM (active)
O=C(O)c1cccc(-c2noc(-c3ccccc3F)n2)c1 | 103% (inactive) | –
CC(C)(C)c1cc(C(C)(C)C)c(NC(=O)c2c[nH]c3ccccc3c2=O)cc1O | 92.7% (inactive) | –
CC[C@H]1OC(=O)[C@H](C)[C@@H](O[C@H]2C[C@@](C)(OC)[C@@H](O)[C@H](C)O2)[C@H](C)[C@@H](O[C@@H]2O[C@H](C)C[C@H](N(C)C)[C@@H]2O)[C@](C)(OC)C[C@@H](C)C(=O)[C@H](C)[C@@H](O)[C@]1(C)O | 95.6% (inactive) | –
O=C1Nc2ccc(I)cc2C1=Cc1cc(Br)c(O)c(Br)c1 | 95.3% (inactive) | –
C[C@@H]1CN(Cc2ccc(F)cc2)[C@@H](C)CN1C(=O)c1cc2c(C(=O)C(=O)N(C)C)cn(C)c2cc1Cl | 105% (inactive) | –
CC(C)(C)c1nc2c3cc[nH]c(=O)c3c3cc(F)ccc3c2[nH]1 | – | 5.9 µM (active)
Cc1ccccc1C(=O)c1ccc(Nc2ccc(Br)cc2N)cc1Cl | 87% (inactive) | –
